From PubChem BioAssay
In the library only some 3.7% were active in any assay of this set; here they are far more common.
tim10-1 inh: inhibits growth of tim10-1 mutant yeast | S. cerevisiae tim10-1 ts strain growth, BacTiter-Glo, 24 h | inhibition, % at 20 µM | 330,000 compounds, 2.2% hits | AID 463190;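 active = inhibition of at least 40%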;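 also: mutant grown at 25 °C; 0% = DMSO wells with yeast and 100% = wells holding no yeast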
tim23-1 inh: growth inhibitors of tim23-1 mutant yeast | 330,000 compounds, 1.3% hits | inhibition, % at 20 µM | S. cerevisiae tim23-1 growth, BacTiter-Glo luminescence, 24 h | AID 463212;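 active = growth inhibition of the mutant yeast at or above 50%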;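 also: temperature-sensitive mutant grown at 25 °C; plate controls were DMSO-treated mutant yeast for no effect and medium wells lacking yeast for full effect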
V-ATPase pHluor: yeast V-ATPase proton transport regulation by pHLuorin | S. cerevisiae, pHLuorin cytosolic pH fluorescence | 350,000 compounds, 0.37% hits | response, % at 10 µM; in the data active = response mostly above about 7.3%, no sharp cut-off; inactive = mostly below about 5.4%; also: actives read high
TIM10 inh: inhibits growth of TIM10 yeast strain | S. cerevisiae TIM10 strain growth, BacTiter-Glo luminescence, 24 h | inhibition, % at 10 µM | 330,000 compounds, 1.4% hits | AID 463195;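 active = inhibition of 40% or more at the single tested concentration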;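 also: wild-type TIM10 isogenic control strain grown at permissive 25 °C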
PfHsp90 set2: inhibits growth of yeast expressing Plasmodium falciparum Hsp90. S. cerevisiae expressing PfHsp90, BacTiter-Glo ATP, 48 h; yeast lacking PDR1 and PDR3 efflux regulators. 310,000 compounds, 0.32% hits. AID 504621. inhibition, % at 9.4 µM;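 active = every replicate shows inhibition above about 80%, whatever the replicate mean, limit read from the data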;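 also: 0% = DMSO neutral controls and 100% = 20 µM radicicol positive controls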
tim10-1 conf: confirmation of tim10-1 mutant yeast growth inhibitors; 7,400 compounds, 56% hits; inhibition, % at 20 µM; S. cerevisiae tim10-1 ts strain growth, BacTiter-Glo, 24 h; shares compounds with tim10-1 inh;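 active = inhibition of yeast growth at or above a set limit in either of two repeat tests at 20 µM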;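 also: tim10-1 mutant grown at permissive 25 °C to find synthetic lethal compounds; 0% = DMSO yeast wells and 100% = medium wells without yeast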
tim10 confirm: TIM10 yeast growth inhibition, confirmed; 4,600 compounds, 63% hits; shares compounds with TIM10 inh; S. cerevisiae tim10 strain growth, BacTiter-Glo luminescence, 24 h; inhibition, % at 10 µM;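 active = inhibition of yeast growth at or above a set limit in either of two replicates at 10 µM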;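 also: this counterscreen used the strain with wild-type TIM10; 0% = yeast with DMSO and 100% = medium wells lacking yeast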
An asterisk follows results filed as active.

Screening Cc1cc(Br)ccc1NC(=O)CN1C(=O)C2C3CC(c4ccccc4)C(C3)C2C1=O (configuration not stated) returned tim10-1 inh 40.6*, tim23-1 inh 32.1, V-ATPase pHluor 5.8, TIM10 inh 55.7*, PfHsp90 set2 -4.3, tim10-1 conf 33.9* and tim10 confirm 32.3*.
Screening CCN(C(=O)COC(=O)/C(=C/c1ccccc1)n1nnnc1C)C1CCCCC1 returned tim10-1 inh 42.2*, tim23-1 inh 46.0, V-ATPase pHluor 1.0, TIM10 inh 41.3*, PfHsp90 set2 4.3, tim10-1 conf 38.5* and tim10 confirm 45.2*.
`Nc1c(C(=O)c2ccc(Br)s2)oc2ccccc12` gave tim10-1 inh 47.5*, tim23-1 inh 31.1, V-ATPase pHluor -1.3, TIM10 inh 42.8*, PfHsp90 set2 5.6, tim10-1 conf 35.5* and tim10 confirm 41.8*.
O=C(COC(=O)CC1CC2CCC1C2)NCc1ccc(F)cc1 (configuration not stated) was read as tim10-1 inh 5.0, tim23-1 inh 21.6, V-ATPase pHluor 0.6 and TIM10 inh 3.3.
`Cc1cccc(-n2cc(CN(C)Cc3nccn3C)c(-c3cccc(F)c3)n2)c1` gave tim10-1 inh 43.2*, tim23-1 inh 45.8, V-ATPase pHluor 0.2, TIM10 inh 44.9*, PfHsp90 set2 11.4, tim10-1 conf 23.8 and tim10 confirm 43.5*.
Screening O=c1[nH][nH]c(-c2ccccc2O)c1C(C[N+](=O)[O-])c1ccc(Cl)cc1Cl (configuration not stated) returned tim10-1 inh 55.2*, tim23-1 inh 36.7, V-ATPase pHluor 4.6, TIM10 inh 42.2*, PfHsp90 set2 0.0, tim10-1 conf 30.1* and tim10 confirm -4.5.
For O=C(O)C(F)=C(c1ccccc1)c1ccccc1 the results were tim10-1 inh -14.6, tim23-1 inh 19.7, V-ATPase pHluor -3.1, TIM10 inh -25.8 and PfHsp90 set2 1.9.
Cc1ccc(C(=O)Oc2ccc(Br)cc2C(=S)N2CCOCC2)cc1 was read as tim10-1 inh 20.2, tim23-1 inh 35.8, V-ATPase pHluor 1.7, TIM10 inh 1.2 and PfHsp90 set2 -17.1.
For O=S(=O)(NCCCN1CCOCC1)c1ccc(Cl)s1 the results were tim10-1 inh -19.3, tim23-1 inh 0.1, V-ATPase pHluor -1.8, TIM10 inh 1.5 and PfHsp90 set2 -5.3.
C=C1C(=O)C=C2CN(C(=O)c3ccccc3)[C@@](Cc3ccc(F)cc3)(C(=O)OC)[C@@H]12 was read as tim10-1 inh 61.1*, tim23-1 inh 48.5, V-ATPase pHluor -11.4, TIM10 inh 47.9*, PfHsp90 set2 3.1, tim10-1 conf 52.5* and tim10 confirm 51.5*.
Screening O=C(CSCc1ccc(Br)cc1)N=Nc1c(O)[nH]c2ccccc12 returned tim10-1 inh 44.9*, tim23-1 inh 45.3, V-ATPase pHluor -2.6, TIM10 inh 43.0*, PfHsp90 set2 -1.6, tim10-1 conf 40.1* and tim10 confirm 33.5*.
For Cc1ccc(C(CC(=O)N2CCCC2)c2ccccc2)c(O)c1C (configuration not stated) the results were tim10-1 inh 41.3*, tim23-1 inh 31.7, V-ATPase pHluor -1.7, TIM10 inh 71.8*, PfHsp90 set2 7.9, tim10-1 conf 13.9 and tim10 confirm 32.9*.
`Cc1nn(Cc2c(F)c(F)c(F)c(F)c2F)c(C)c1NC(=O)c1ccc(COc2ccc(F)cc2)o1` gave tim10-1 inh 39.8, tim23-1 inh 33.8, V-ATPase pHluor -0.4, TIM10 inh 34.4 and PfHsp90 set2 -15.7.
For NNc1nc2sc3c(c2c(=O)n1-c1ccccc1)CCCC3 the results were tim10-1 inh 49.0*, tim23-1 inh -12.8, V-ATPase pHluor -2.8, TIM10 inh 56.9*, PfHsp90 set2 -2.3, tim10-1 conf 39.1* and tim10 confirm 67.0*.
CC(C)Sc1nnc(SCC(=O)NCCCN2CCCC2=O)s1 was read as tim10-1 inh -8.7, tim23-1 inh -1.2, V-ATPase pHluor 0.2, TIM10 inh 6.9 and PfHsp90 set2 -21.6.
For Cc1ccc(C)c(S(=O)(=O)NC(C)C(=O)NCc2ccccn2)c1 (configuration not stated) the results were tim10-1 inh -18.7, tim23-1 inh -0.3, V-ATPase pHluor 3.1, TIM10 inh -4.2 and PfHsp90 set2 -0.3.
`Cc1cc(C)n(-c2nc(-n3nc(C)cc3C)c3c4c(sc3n2)COC(C)(C)C4)n1` gave tim10-1 inh 49.7*, tim23-1 inh 42.9, TIM10 inh 40.6*, tim10-1 conf 33.6* and tim10 confirm 25.2.
For O=C1c2ccccc2NC(c2ccc(-c3ccccc3F)o2)N1O (configuration not stated) the results were tim10-1 inh 20.9, tim23-1 inh 29.7, V-ATPase pHluor 0.0 and TIM10 inh 10.1.
Screening COC(=O)c1ccc(C)c(NS(=O)(=O)c2cn(C)nc2C)c1 returned tim10-1 inh 10.5, tim23-1 inh 2.7, V-ATPase pHluor 5.5, TIM10 inh -12.5 and PfHsp90 set2 -21.1.
CCOC(=O)c1ccc(NC(=O)c2ccccc2)cc1 was read as tim10-1 inh 13.2, tim23-1 inh 15.0, V-ATPase pHluor -0.3, TIM10 inh 18.0 and PfHsp90 set2 -0.8.
For Cc1ccc(NC(=O)[C@H](C)NC(=O)C2CCN(C(=O)[C@@H](N)C(C)C)CC2)cc1 the results were tim10-1 inh -15.7, tim23-1 inh -2.0, V-ATPase pHluor -2.5, TIM10 inh 9.6 and PfHsp90 set2 10.3.
`Cc1cc([N+](=O)[O-])ccc1-c1ccc(C2Nc3ccccc3C(=O)N2O)o1` (configuration not stated) gave tim10-1 inh 52.9*, tim23-1 inh 42.4, V-ATPase pHluor -1.2, TIM10 inh 41.3*, PfHsp90 set2 inconclusive, tim10-1 conf 35.8* and tim10 confirm 19.8.
For Cc1cccc(NC(=S)N/N=C2/CCCCc3ccccc32)c1 the results were tim10-1 inh 51.0*, tim23-1 inh 46.1, V-ATPase pHluor 0.2, TIM10 inh 47.1*, PfHsp90 set2 -60.8, tim10-1 conf 37.4* and tim10 confirm 4.2.
Screening O=C(Oc1cccnc1)c1ccccc1[N+](=O)[O-] returned tim10-1 inh 52.3*, tim23-1 inh 32.0, V-ATPase pHluor -2.2, TIM10 inh 50.1*, PfHsp90 set2 -0.8, tim10-1 conf 32.6* and tim10 confirm 32.7*.
Screening CCCc1cc(C(N)=O)c(NC(=O)c2cc(C)on2)s1 returned tim10-1 inh 64.2*, tim23-1 inh 48.0, V-ATPase pHluor -1.1, TIM10 inh 58.3*, PfHsp90 set2 16.1, tim10-1 conf 53.8* and tim10 confirm 53.6*.
Screening COc1cccc(C2C3=C(CC(C)(C)CC3=O)Nc3cc(OC)c(OC)cc32)c1 (configuration not stated) returned tim10-1 inh 23.5, tim23-1 inh 11.7, V-ATPase pHluor -0.8 and TIM10 inh 2.3.
For CCOC(=O)c1c(C)[nH]c(C(=O)OCC(=O)Nc2cccnc2Cl)c1C the results were tim10-1 inh 26.0, tim23-1 inh 20.2, V-ATPase pHluor 1.7, TIM10 inh 10.8 and PfHsp90 set2 5.2.
